Results taken from PubChem BioAssay (NCI).
The panel holds about 83,000 compounds, 20% with a hit somewhere; the sample as a whole holds those more often.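 Interpretation: 100, growth as untreated; towards 0, rising growth inhibition; 0, no net growth; 0 to -100, cell death. Compounds scoring below 10 were considered active.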 The source made the active and inactive calls.

What was measured:
Test in all cases: NCI-60 one-dose screen, 48 h (100 = growth as untreated, 0 = no growth, -100 = all killed)
Details in all cases: 10 µM unless noted
[1] = system: T-47D breast
[2] = system: BT-549 breast
[3] = system: MDA-MB-435 melanoma
[4] = system: SW-620 colon
[5] = system: MCF7 breast
[6] = system: HCT-116 colon
[7] = system: HCC-2998 colon
[8] = system: KM12 colon

Measured: growth

COc1ccc(S(=O)(=O)n2c3ccccc3n3ncc(-c4nnc(C)o4)c23)cc1
active: [3] -21.9%
inactive: [1] 41.8% | [2] 49.5% | [4] 27% | [5] 18.9% | [6] 18.4% | [7] 17.1%

COc1nc2ccccc2cc1-c1nc2c(cnn2-c2ccccc2)c(=O)[nH]1
active: [3] -20.9%
inactive: [1] 50.1% | [2] 38.5% | [4] 20.8% | [5] 20.9% | [6] 42.1% | [7] 73.3%

c1ccc(Nc2cc(-c3cccnc3)[nH]n2)cc1
inactive: [1] 99.5% | [2] 99.4% | [3] 101% | [4] 115% | [5] 88.9% | [6] 105%

COc1cc(C)c(Cc2cnc(N)nc2N)cc1OC
inactive: [1] 92.7% | [2] 95.4% | [3] 112% | [4] 102% | [5] 101% | [6] 112% | [7] 108%

Cc1ccc(S(=O)(=O)Oc2ccc(NC(=O)c3ccc(Cl)cc3)cc2)cc1
inactive: [1] 98.1% | [2] 90.8% | [3] 105% | [4] 103% | [5] 91.8% | [6] 81% | [7] 104% | [8] 103%

CCc1ccc(Oc2c(-c3ccc(OCc4ccc(Cl)cc4)cc3O)n[nH]c2C(F)(F)F)cc1
inactive: [2] 34.7% | [4] 17.4% | [7] 62.2%
active: [1] -2.85% | [3] 7.72% | [5] 4.9% | [6] -5.05%

Cc1[nH]c(C(=O)Nc2ccc(C(=O)N3CCNCC3)cc2OC(C)C)c(Cl)c1Cl
inactive: [1] 64.1% | [2] 93% | [3] 35.9% | [5] 60% | [6] 14.5%
active: [4] -55.8% | [7] -45.9%

O=c1c2cc(F)cc(Cl)c2sc2c(NCCCNCCO)nc3ccccc3c12
inactive: [1] 101% | [2] 82.4% | [3] 61.1% | [5] 64.6% | [6] 65.1% | [7] 60.9%
active: [4] -32%

Fc1cc(-c2nnc3sc(-c4ccc(Cl)cc4Cl)nn23)c(Cl)cc1Cl
inactive: [1] 68.4% | [2] 79.4% | [3] 94.3% | [4] 81.7% | [5] 83.7% | [6] 45.9% | [7] 93%

COc1ccc2cc(C(C)C(=O)Nc3ccc(-c4n[nH]c(=S)n4C4CCCCC4)cc3)ccc2c1 (stereo unspecified)
inactive: [1] 69.7% | [2] 90.9% | [3] 62.4% | [4] 92.2% | [5] 48.3% | [6] 48.6% | [7] 70.5%

CC(=O)c1ccc(Nc2nc(C(C)=O)c(C)s2)cc1
inactive: [1] 92.4% | [2] 105% | [3] 100% | [4] 96.2% | [5] 83.6% | [6] 104% | [7] 98.3%

c1ccc(-c2nc3sc(-c4ccccc4)cn3n2)cc1
inactive: [1] 36.7% | [2] 99.9% | [3] 99.2% | [4] 94.9% | [5] 38.3% | [6] 88.9% | [7] 104%

CNc1nc2c(s1)C(c1cccc(F)c1)CC(=O)N2 (stereo unspecified)
inactive: [1] 94.8% | [2] 94.5% | [3] 99.9% | [4] 102% | [5] 95.2% | [6] 99.8% | [7] 104% | [8] 101%

CCc1ccc2nc(NC(=O)Cc3csc(NC(=O)c4ccco4)n3)sc2c1
inactive: [1] 55.1% | [2] 57.4% | [3] 90.6% | [4] 101% | [5] 18.3% | [6] 78% | [7] 101%

C=C1C(=O)O[C@H]2[C@H]1CC/C(COC(=O)CSCC(=O)OC/C1=C/CC[C@@]3(C)O[C@H]3[C@H]3OC(=O)C(=C)[C@@H]3CC1)=C\CC[C@@]1(C)O[C@@H]21
inactive: [1] 12.3% | [3] 26.8% | [5] 23.4%
active: [2] -1.44% | [4] -29% | [6] -46.6%

COc1cc(C(=O)/C=C/c2sc(Cl)nc2Cl)cc(OC)c1OC
active: [4] -61% | [5] -68.1% | [6] -54.3% | [7] -58.3%
inactive: [1] 28.2% | [2] 86.2% | [3] 98.5%

NCCCNc1nc2ccccc2c2c(=O)c3cc(OC(F)(F)F)ccc3sc12
active: [1] -9.69% | [3] -79.2% | [4] -75.8% | [5] -70.1% | [6] -83.4% | [7] -88.1%
inactive: [2] 93.1%

CCCCOc1nc2c(C)cccc2cc1-c1cc(-c2ccc(Cl)cc2)nc(-c2ccc(Cl)cc2)c1
inactive: [1] 99% | [2] 101% | [3] 102% | [4] 98.4% | [5] 96.9% | [6] 99.5% | [7] 108%

CCc1nnc(NC(=O)c2nnn(-c3ccccc3)c2-c2ccco2)s1
inactive: [1] 85% | [2] 102% | [3] 97.1% | [4] 98.5% | [5] 78.6% | [6] 64.2% | [7] 110%

O=C(Nc1ccc(F)cc1F)c1cc(F)ccc1O
active: [1] 6.93% | [2] 8.69% | [5] 4.23%
inactive: [3] 14.6% | [4] 20.8% | [6] 12.8% | [7] 27.9%

CCOC(=O)Cn1c(C)c(/C=N/NC(=O)c2cc3c(ccc4ccccc43)o2)c2ccccc21
active: [3] -11.4% | [6] 8.16%
inactive: [1] 58.7% | [2] 35.3% | [4] 30.4% | [5] 17% | [7] 31.3%

COc1ccc(OC)c(/C=C/c2nnc(Nc3ccccc3)o2)c1
inactive: [1] 80.4% | [2] 97.1% | [3] 89.1% | [4] 113% | [5] 98.3% | [6] 103% | [7] 102%

C/C(=C(/c1ccccc1)c1ccc(N2C(=O)c3cccc4c(N5CCN(C)CC5)ccc(c34)C2=O)cc1)c1ccccc1
inactive: [1] 65.3% | [2] 99.6% | [3] 88.2% | [4] 80.2% | [5] 59% | [6] 49.4% | [7] 99.8%

CC(=O)CC(c1cccs1)c1c(-c2ccccc2)[nH]c2ccccc12 (stereo unspecified)
inactive: [1] 84.6% | [2] 105% | [3] 98% | [4] 90.4% | [5] 92.2% | [6] 89.9% | [7] 97.8%

Brc1c[n+](Cc2ccc3ccccc3c2)cn1Cc1ccc2ccccc2c1
inactive: [4] 37.7% | [5] 14.3% | [6] 17%
active: [1] 6.91% | [2] -12.1% | [3] -32.1%

COc1cc(C(=O)/C=C/c2ccc(OCCCCCC[P+](c3ccccc3)(c3ccccc3)c3ccccc3)cc2)cc(OC)c1OC
active: [1] -21.5% | [2] -47.6% | [3] -58.9% | [4] -80.4% | [5] -68.1% | [6] -77.3% | [7] -20.3%

O=c1c2cc(F)ccc2sc2c(NCCN3CCOCC3)nc3ccccc3c12
inactive: [1] 84.9% | [2] 82.3% | [3] 61.2% | [4] 42.4% | [5] 76.9% | [6] 46.9% | [7] 59% | [8] 26%

COc1ccc(-n2c(N)c(-c3nc4ccccc4[nH]3)cc(C#N)c2=O)cc1
inactive: [1] 77.8% | [2] 75.1% | [3] 99.3% | [4] 106% | [5] 87.7% | [6] 88.2% | [7] 108%

C/C(=C\C(=O)c1ccc(Cl)cc1)c1ccc(Cl)cc1
inactive: [1] 85.8% | [2] 103% | [3] 102% | [4] 99.3% | [5] 19.4% | [6] 101% | [7] 82.2%

COc1ccc(C2=Nn3c(nnc3-c3cc(Cl)cc(Cl)c3Cl)SC2)cc1
active: [2] -31.2% | [3] -46.7% | [5] 7.11% | [6] -27% | [7] -57.9%
inactive: [1] 68.6% | [4] 20.2%

Cc1ccc(C(=O)N/N=C/c2cccc(Oc3ccccc3)c2)cn1
active: [3] -48%
inactive: [1] 66.3% | [2] 38.1% | [4] 29.3% | [5] 37.2% | [6] 32.8% | [7] 55.4%

Cc1onc2c(-c3ccccc3)n[nH]c(=O)c12
inactive: [1] 83.3% | [2] 67.7% | [3] 96.9% | [4] 111% | [5] 89.8% | [6] 104%

C=C1CC[C@H](C(C)C)[C@@H]2[C@H]1[C@H]1CC(=C)[C@@H](O)CC[C@@](C)(O)[C@@H]2O1
inactive: [1] 97.1% | [2] 99.2% | [3] 96.8% | [4] 96.7% | [5] 97% | [6] 86.2% | [7] 77.9%

COc1ccc(-c2nnc(COc3ccc(Cl)cc3Cl)o2)cc1OC
active: [1] -10.5%
inactive: [2] 80.1% | [3] 48.4% | [4] 40.6% | [5] 32.9% | [6] 34.3% | [7] 95%

Nc1ccccc1-c1cc2c(c3c1[nH]c1ccccc13)CCCCC2
inactive: [1] 86.8% | [2] 108% | [3] 112% | [4] 96.2% | [5] 76% | [6] 76.3% | [7] 106%

CCOC(=O)c1c2c(n(-c3ccc(C#N)cc3)c1-c1ccccc1)C=CCC2
inactive: [1] 72.6% | [2] 97.8% | [3] 95.3% | [4] 96.9% | [5] 76.4% | [6] 66.2% | [7] 90.5%
